Out of some 5,500 compounds screened, about 2,000 (36%) were called active. Not shown: some 18% with an inconclusive outcome. No stated cut-off is given here; in the data, active means normalized growth mostly below about 0.91 (no sharp cut-off); inconclusive means no clear call, values can overlap the other calls; inactive means mostly above about 0.92. Some of the results follow.
Test: chemical genetic growth profiling, strain panel (AID 1159580);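 further: tested at 20 µM; growth read once vehicle control cultures reached saturation at 30 °C; 1 = growth at the plate median or of vehicle wells; lower values mean less growth of the strain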
Conditions: S. cerevisiae deletion strains, growth OD
[1] = locus YDL101C, strain DUN1, active compounds read low
[2] = locus YHR030C, strain SLT2, active compounds read low
[3] = locus YHR079C, strain IRE1, active compounds read low
[4] = locus YJL095W, strain BCK1, active compounds read low
[5] = locus YJR066W, strain TOR1, active compounds read low
[6] = locus YLR113W, strain HOG1, active compounds read low
[7] = locus YNL183C, strain NPR1, active compounds read low
[8] = locus YOR231W, strain MKK1, active compounds read low
[9] = locus YPL256C, strain CLN2, active compounds read low
[10] = locus YAL013W, strain DEP1, active compounds read low
[11] = locus YBR229C, strain ROT2, active compounds read low
[12] = locus YDL134C, strain PPH21, active compounds read low
[13] = locus YDR150W, strain NUM1, active compounds read low
[14] = locus YEL061C, strain CIN8, active compounds read low
[15] = locus YGR078C, strain PAC10, active compounds read low
[16] = locus YHR087W, strain rtc3, active compounds read low
[17] = locus YJR043C, strain POL32, active compounds read low
[18] = locus YJR075W, strain HOC1, active compounds read low
[19] = locus YLR039C, strain RIC1, active compounds read low
[20] = locus YLR058C, strain SHM2 (second series), active compounds read low
[21] = locus YLR085C, strain ARP6, active compounds read low
[22] = locus YLR262C, strain YPT6, active compounds read low
[23] = locus YML094W, strain GIM5, active compounds read low
[24] = locus YMR219W, strain ESC1, active compounds read low
[25] = locus YNL153C, strain GIM3, active compounds read low
[26] = locus YNL298W, strain CLA4 (second series), active compounds read low
[27] = locus YNL322C, strain KRE1, active compounds read low
[28] = locus YNR030W, strain Alg12, active compounds read low
[29] = locus YOL006C, strain TOP1, active compounds read low
[30] = locus YPL055C, strain LGE1, active compounds read low
[31] = locus YPL241C, strain CIN2, active compounds read low
[32] = locus YPR135W, strain CTF4, active compounds read low

Measured: normalized growth

N#CC(C#N)=C/C=C(/Sc1nc2ccccc2s1)c1ccc(Br)cc1
active: locus YAR019C, strain CDC15, active compounds read low 0.148 | locus YBL105C, strain PKC1, active compounds read low 0.157 | locus YBR135W, strain CKS1, active compounds read low 0.189 | locus YBR136W, strain MEC1, active compounds read low 0.206 | locus YBR160W, strain CDC28, active compounds read low 0.22 | locus YDL017W, strain CDC7, active compounds read low 0.207 | locus YDL028C, strain MPS1, active compounds read low 0.28 | [1] 0.338 | locus YDL108W, strain KIN28, active compounds read low 0.289 | locus YDL132W, strain cdc53, active compounds read low 0.299 | locus YDL214C, strain PRR2, active compounds read low 0.144 | locus YDR052C, strain DBF4, active compounds read low 0.695 | locus YDR054C, strain cdc34, active compounds read low 0.145 | locus YDR226W, strain ADK1, active compounds read low 0.28 | locus YDR477W, strain SNF1, active compounds read low 0.144 | locus YER123W, strain YCK3, active compounds read low 0.217 | locus YER133W, strain GLC7, active compounds read low 0.168 | locus YFL009W, strain cdc4, active compounds read low 0.317 | locus YFL029C, strain CAK1, active compounds read low 0.153 | locus YFR003C, strain YPI1, active compounds read low 0.253 | locus YFR019W, strain FAB1, active compounds read low 0.146 | locus YFR028C, strain CDC14, active compounds read low 0.187 | locus YGR040W, strain KSS1, active compounds read low 0.156 | locus YGR052W, strain FMP48, active compounds read low 0.167 | locus YGR092W, strain DBF2, active compounds read low 0.155 | [2] 0.124 | [3] 0.17 | locus YHR082C, strain KSP1, active compounds read low 0.163 | locus YHR205W, strain SCH9, active compounds read low 0.0272 | locus YIL147C, strain SLN1, active compounds read low 0.215 | [4] 0.116 | locus YJL128C, strain PBS2, active compounds read low 0.391 | locus YJL157C, strain FAR1, active compounds read low 0.118 | locus YJR016C, strain ILV3, active compounds read low 0.176 | locus YJR066W, strain TOR1 (second series), active compounds read low 0.114 | [5] 0.156 | locus YKL048C, strain ELM1, active compounds read low 0.322 | locus YKL067W, strain YNK1, active compounds read low 0.137 | locus YKL101W, strain HSL1, active compounds read low 0.175 | locus YKL193C, strain SDS22, active compounds read low 0.155 | locus YKL203C, strain TOR2, active compounds read low 0.158 | [6] 0.218 | locus YLR133W, strain CKI1, active compounds read low 0.149 | locus YLR403W, strain SFP1, active compounds read low 0.0212 | locus YML070W, strain DAK1, active compounds read low 0.172 | locus YMR001C, strain CDC5, active compounds read low 0.126 | locus YMR205C, strain PFK2 (second series), active compounds read low 0.138 | locus YMR277W, strain FCP1, active compounds read low 0.144 | locus YNL006W, strain LST8, active compounds read low 0.13 | locus YNL020C, strain ARK1, active compounds read low 0.142 | locus YNL161W, strain CBK1, active compounds read low 0.164 | [7] 0.153 | locus YNL207W, strain RIO2, active compounds read low 0.21 | locus YNL222W, strain SSU72, active compounds read low 0.177 | locus YNL307C, strain MCK1 (second series), active compounds read low 0.137 | locus YOL078W, strain AVO1, active compounds read low 0.154 | locus YOL136C, strain PFK27, active compounds read low 0.161 | locus YOR061W, strain CKA2, active compounds read low 0.174 | locus YOR119C, strain RIO1, active compounds read low 0.155 | [8] 0.171 | locus YOR329C, strain SCD5, active compounds read low 0.164 | locus YPL031C, strain PHO85, active compounds read low 0.135 | locus YPL153C, strain RAD53, active compounds read low 0.133 | locus YPL204W, strain HRR25, active compounds read low 0.142 | locus YPL209C, strain IPL1, active compounds read low 0.159 | [9] 0.216 | locus YPR025C, strain CCL1, active compounds read low 0.181 | strain NNK1, active compounds read low 0.304 | strain TSCII, active compounds read low 0.157

CC(C)(O/N=C(/C(=O)N[C@@H]1C(=O)N2C(C(=O)[O-])=C(C[n+]3ccccc3)CSC12)c1csc(N)n1)C(=O)O (stereo partly specified)
inactive: [2] 1.02 | [3] 1.02 | [4] 1.01 | [5] 0.95 | [6] 1.05 | [7] 0.962 | [8] 1.02 | [9] 1.03

COc1cc(C2N=C(c3ccc(Cl)cc3)SC(c3ccc(Cl)cc3)=N2)cc(OC)c1OC
inactive: [10] 1 | [11] 1.01 | [1] 1.02 | [12] 1.03 | [13] 1.02 | [14] 0.997 | [15] 1.01 | [2] 0.991 | [16] 1.02 | [17] 1.03 | [18] 0.991 | [19] 1.02 | [20] 1.04 | [21] 1 | [22] 1.03 | [23] 1 | [24] 1 | locus YMR263W, strain SAP30, active compounds read low 0.949 | [25] 1.01 | [26] 1.02 | [27] 1 | [28] 1.03 | [29] 0.891 | [30] 0.974 | [31] 1.01 | [32] 1.09

COc1ccc(-c2c(C)nc3ccc(Cl)cc3c2-c2ccccc2)cc1OC
inactive: [11] 0.937 | [1] 0.945 | [13] 0.861 | [14] 0.949 | [15] 0.935 | [2] 0.759 | [16] 0.913 | [17] 0.977 | locus YKL190W, strain CNB1, active compounds read low 0.98 | [19] 0.821 | [20] 0.986 | [21] 0.785 | [22] 0.948 | [23] 0.933 | [24] 0.947 | locus YNL128W, strain TEP1, active compounds read low 1.01 | [25] 0.972 | [26] 1 | [27] 0.98 | [28] 0.889 | [29] 0.817 | [30] 0.798 | [32] 0.754
active: [10] 0.91 | [12] 0.914 | [18] 0.819 | locus YMR307W, strain GAS1, active compounds read low 0.546 | [31] 0.85
